High-throughput results (PubChem)
Only some compounds are listed: those with a hit (about 4.1% of all), similar ones and a draw of the others.
DAX1 inh-1: DAX1 (NR0B1) inhibitors, primary screen, cell-based, HEK293, Gal4-DAX1, luciferase luminescence; HEK293 Gal4-DAX1 luciferase reporter; Nuclear receptor subfamily 0 group B member 1 (Homo sapiens), P51843; inhibition, % at 6.75 µM; hit rate 0.99% among 340,000;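 active = inhibition above the mean over all tested compounds plus 3 SD, cut at about 4.2% in these data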;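 also: 0% = DAX1-transfected cells with DMSO and 100% = empty-vector control cells with DMSO; inhibition shows as a rise in luminescence from relieved DAX1 repression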
hgDAF-12 ag: H. glycines DAF-12 receptor agonists, primary screen, cell-based, luminescence, HEK293, GAL4 fusion, UAS-luciferase; hit rate 1.8% among 370,000; activation, % at 6.8 µM; HEK293 GAL4-hgDAF12 UAS-luciferase reporter, agonist luminescence; normalized to butyrate control; Nuclear hormone receptor DAF-12 (Heterodera glycines), GAL4 fusion;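 active = activation above a cutoff set at the mean of all screened compounds plus 3 SD, cut at about 10% in these data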;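 also: 0% = DMSO wells and 100% = sodium butyrate wells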
hcDAF-12 act: H. contortus DAF-12 nuclear receptor activators, primary screen, cell-based, luminescence, HEK293, lit1-tk-luc reporter | HEK293 hcDAF-12 lit1-tk-luc reporter; 0% DMSO, 100% Δ7-dafachronic acid | activation, % at 6.8 µM | hit rate 1.4% among 370,000;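 active = activation above the mean of all tested compounds plus 3 SD, cut at about 5.5% in these data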;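 also: 100% = response to 3 µM Δ7-dafachronic acid high control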
ssDAF-12 act: S. stercoralis DAF-12 nuclear receptor activators, primary screen, cell-based, luminescence, HEK293, GRIP1 co-expression, lit1-tk-luc; activation, % at 6.8 µM; HEK293 ssDAF-12/GRIP1 lit1-tk-luc reporter; % of 3 µM dafachronic acid response; hit rate 1% among 370,000;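 active = activation above the mean over all tested compounds plus 3 SD, cut at about 0.9% in these data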;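 also: 0% = DMSO-only wells and 100% = 3 µM delta7-dafachronic acid wells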
DAX1 inh-2: DAX1 (NR0B1) inhibitors on StAR promoter, primary screen, cell-based, luminescence, SF-1 (NR5A1), full-length DAX-1; HEK293T StAR-luciferase reporter, SF-1/DAX-1 repression relief; inhibition, % at 6.8 µM; hit rate 1.1% among 370,000;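 active = inhibition above the mean over all tested compounds plus 3 SD, cut at about 3.6% in these data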;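 also: 0% = DAX-1 cells with DMSO and 100% = cells lacking DAX-1 with DMSO; higher inhibition means more luminescence from relief of DAX-1 repression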
DAX1 conf: DAX1 (NR0B1) inhibitors relieving SF-1 repression, confirmation, cell-based, luminescence, HEK293T, full-length DAX-1, SF-1 activated StAR promoter. HEK293T StAR-promoter luciferase reporter, SF-1/DAX-1 repression. AID 652134, 2013. inhibition, % at 6.8 µM. shares compounds with DAX1 inh-2. hit rate 87% among 2,400;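 active = inhibition above the average of every tested compound plus 3 SD, cut at about 3.8% in these data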;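 also: 0% = DAX-1 cells with DMSO and 100% = no DAX-1 control cells with DMSO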
Target sequence (P51843 whole entry, looked up): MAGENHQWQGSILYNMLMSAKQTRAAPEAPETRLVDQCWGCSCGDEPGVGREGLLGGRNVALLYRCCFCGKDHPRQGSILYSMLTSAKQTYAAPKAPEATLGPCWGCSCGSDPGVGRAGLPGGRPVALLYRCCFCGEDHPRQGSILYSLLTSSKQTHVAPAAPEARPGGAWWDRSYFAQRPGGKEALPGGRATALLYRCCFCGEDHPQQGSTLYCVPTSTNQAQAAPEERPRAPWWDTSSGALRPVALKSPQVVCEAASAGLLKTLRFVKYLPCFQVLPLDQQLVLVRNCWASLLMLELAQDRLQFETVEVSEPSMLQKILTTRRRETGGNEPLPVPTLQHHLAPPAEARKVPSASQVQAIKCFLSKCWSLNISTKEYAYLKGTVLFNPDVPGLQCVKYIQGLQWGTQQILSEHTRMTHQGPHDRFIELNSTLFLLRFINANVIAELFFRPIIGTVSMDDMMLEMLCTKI
SF1 AF2mut Luc: StAR reporter signal changes without DAX1, counter-screen for DAX1 inhibitor project, cell-based, luminescence, AF-2 mutant SF-1, transactivation; shares compounds with DAX1 inh-2; HEK293 StAR-luciferase, SF-1 AF2 mutant; inhibition, % at 6.8 µM; hit rate 78% among 2,400; AID 652136, 2013;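 active = inhibition above the mean of all tested compounds plus 3 SD, cut at about 3% in these data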;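 also: 0% = DAX-1 transfected cells with DMSO and 100% = cells without DAX-1 with DMSO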
Active calls of the source: *; . = no result shown; ! = a repeat was not active.

SMILES	DAX1 inh-1	hgDAF-12 ag	hcDAF-12 act	ssDAF-12 act	DAX1 inh-2	DAX1 conf	SF1 AF2mut Luc
C/C(=N/NC(=O)c1ccncc1)c1ccc(NC(=O)c2ccc(Cl)cc2Cl)cc1	2	6	2	0	5.3*	3	0
Cc1ccc(OCc2cc(C(=O)N3CCN(c4ccccc4)CC3)no2)cc1C	4	13*	4	0	5.8*	11*	6.5*
Clc1ccc(Cl)c2sc(N3CCOCC3)nc12	-2	3	2	-1	0	.	.
CCC(C)c1ccc(NC(=O)Nc2cccnc2)cc1 (stereo unspecified)	2	9	0	1	6.4*	4.7*	3.6*
COc1ccc(C(=O)C[n+]2cn(C(F)F)c3ccccc32)c(F)c1	1	9	3	0	7.3*	2	3.9*
CCOC(=O)c1c(C)[nH]c(C(=O)COC(=O)C2CC2)c1C	0	7	1	-1	5.2*	3	0
S=C(Nc1ccccc1)Nc1nc2ccccc2n1CCOc1ccc(Br)cc1	1	-2	-1	-1	0	.	.
Cc1n[nH]c(C)c1NC(=O)CN1CCN(S(=O)(=O)c2ccc(C(F)(F)F)cc2)CC1	-1	-1	0	-1	4.6*	1	5.2*
CC(C)C(C#CC1CC1)NCc1ccc2c(c1)OCO2 (stereo unspecified)	.	-3	-3	-2	0	.	.
O=C(CC1SC(N2CCCCC2)=NC1=O)Nc1cccc(C(=O)Nc2ncccc2O)c1 (stereo unspecified)	1	11*	3	0	7.9*	9.7*	9.1*
COc1cc(C)ccc1OCc1cc(C(=O)NCc2ccncc2)no1	1	11*	2	0	4.7*	5.3*	3.0*
Cc1ccc(Cc2cnc(NC(=O)c3ccco3)s2)cc1	0	13*	5.9*	1	6.6*	16*	5.2*
CCOc1ccc(NC(=O)c2ccccn2)cc1	-6	-6	0	-2	1	.	.
COc1cccc(OC)c1C(=O)NCc1ccco1	0	2	2	-1	0	.	.
Cc1cc(NC(=O)c2cccc(COc3ccc(Br)cc3)c2)no1	-3	12*	4	0	4.5*	4.0*	4.6*
COc1ccc(-c2cc(NC=O)c3ncc(-c4ccc(OC)c(OC)c4)n3c2)c(OC)c1	.	-3	-4	-1	6.5*	12*	-8
CCC(C(=O)Nc1ccccc1N1CCCC1)c1cccc(OC)c1 (stereo unspecified)	.	-1	-3	0	-1	.	.
CC(=O)N[C@H]1C[C@@H]2O[C@H](CO)CC[C@@H]2O[C@@H]1CCc1ccc(-c2ccc(F)cc2)cc1	.	-1	-1	-1	0	.	.
Cc1ccnc(NC(=O)CC(NC(=O)c2ccccc2Cl)c2ccccc2)c1 (stereo unspecified)	3	11*	2	0	6.1*	7.0*	7.0*
COc1ccc(/C=C/c2cc(O)cc(O[C@@H]3O[C@H](CO)[C@@H](O)[C@H](O)[C@H]3O)c2)cc1O	.	10	4	0	5.2*	13*	7.4*
CSc1ccccc1C(=O)Nc1ccc2c(c1)OCCO2	0	3	0	-1	1	.	.
O=C(CCS(=O)(=O)c1ccccc1)N(CCCN1CCOCC1)c1nc2ccc(F)cc2s1	0	9	1	-1	6.7*	5.5*	2
COc1cc2c(c(OC)c1OC)-c1ccc(OC)c(=O)cc1[C@@H](NC(C)=O)CC2	1	-6	1	-1	6.5*	23*	-4
O=S(=O)(Nc1cccc(-c2ccc(N3CCCCCC3)nn2)c1)c1cccc(F)c1	1	5	1	0	4.6*	6.9*	4.4*
O=C(NC(=Nc1nc2ccccc2o1)NC(=O)c1ccccc1)c1ccccc1	2	3	1	-1	0	.	.
SMILES	DAX1 inh-1	hgDAF-12 ag	hcDAF-12 act	ssDAF-12 act	DAX1 inh-2	DAX1 conf	SF1 AF2mut Luc
C=CCN(C(=O)c1oc2c(Cl)cc(C)cc2c1C)C1CCS(=O)(=O)C1 (stereo unspecified)	1	6	1	0	5.2*	6.1*	4.0*
N/C(=N\OC(=O)COc1cc(Cl)c(Cl)cc1Cl)c1ccncc1	.	2	1	-1	0	.	.
CC(=O)N(C)c1ccc(N=Nc2ccc3ncccc3c2)cc1	1	12*	5.7*	1	5.5*	10*	3.7*
CC(=O)c1cccc(NC(=O)c2cc(-c3ccc(F)cc3)on2)c1	0	4	0	0	0	.	.
CCc1ccc(CNCC(=O)N2CCC3(CC2)OCCO3)s1	.	3	2	0	1	.	.
COC(=O)[C@@H](C)NC(=O)C(Cc1ccc2c(c1)OCO2)NC(C)=O (stereo partly specified)	.	-1	-1	-1	0	.	.
CCOC(=O)CC[C@@]1(C(=O)OCC)C[C@@H](CC(=O)NCc2ccc(OC)c(OC)c2)C(=O)N2CCCC=C21	.	-2	-1	-1	0	.	.
COc1ccc(-c2nc(Cn3c(SCc4cccc(F)c4)nc4ccncc43)c(C)o2)cc1OC	-1	0	-2	-2	-1	.	.
Cc1[nH]c2ccc(C(=O)NC3CCC(C)CC3)cc2c1C (stereo unspecified)	2	13*	4	-1	5.4*	6.8*	3.3*
Cc1ccc(-c2nc3ccc(Br)cn3c2Cc2ccsc2)cc1	.	21*	5	1.1*	4.7*	8.6*	5.8*
Cc1csc(Nc2ccccc2)n1	0	1	0	-1	-1	.	.
O=Cc1cn(CC(=O)N2CCOCC2)c2ccccc12	0	0	0	-1	0	.	.
CCC(C)C(NC(=O)C1CCC(C)CC1)C(=O)NCCc1ccc(S(N)(=O)=O)cc1 (stereo unspecified)	1	6	0	-1	0	.	.
O=C(Cn1cc([N+](=O)[O-])ccc1=O)NCC(=O)Nc1ccc(F)c(F)c1F	1	0	-2	-1	0	.	.
